Laboratory results from PubChem BioAssay (EPA / NIEHS).
Active and inactive are the calls of the source. How the source made its calls: active means hit-call score of the fitted dose curve at least 0.9, where 1 is the maximum; inconclusive means response in the unintended direction; inactive means score below 0.9.

biological target: human CYP1A2, CYP1A2 (gene 1544) (UniProt P05177); experiment: NVS_ADME_hCYP1A2: NovaScreen (NVS) CYP450-related Enzyme Activity (ADME) Assay for human CYP1A2 (AID 2283102);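 further: potency for inhibition since loss of fluorescence marks reduced CYP1A2 activity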
Sequence (P05177 whole entry, looked up): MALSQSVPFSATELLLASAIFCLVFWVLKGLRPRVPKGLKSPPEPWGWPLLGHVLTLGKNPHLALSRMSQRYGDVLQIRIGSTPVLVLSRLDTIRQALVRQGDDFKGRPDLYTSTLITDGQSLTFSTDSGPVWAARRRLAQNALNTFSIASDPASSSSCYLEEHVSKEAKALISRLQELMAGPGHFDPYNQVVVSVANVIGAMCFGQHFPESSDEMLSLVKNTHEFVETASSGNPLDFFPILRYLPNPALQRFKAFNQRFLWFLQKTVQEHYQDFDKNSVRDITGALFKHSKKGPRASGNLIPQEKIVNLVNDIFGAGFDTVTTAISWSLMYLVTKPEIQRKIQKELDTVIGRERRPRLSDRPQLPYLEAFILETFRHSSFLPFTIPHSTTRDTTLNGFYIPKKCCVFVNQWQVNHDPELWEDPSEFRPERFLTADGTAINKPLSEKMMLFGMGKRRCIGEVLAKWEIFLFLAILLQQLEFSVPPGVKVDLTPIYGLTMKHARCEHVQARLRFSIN
Method: NVS_ADME_hCYP1A2 is a biochemical, single-readout assay that uses extracted gene-proteins from insect cells in a cell-free assay. Measurements were taken 0.5 hour after chemical dosing in a 96-well plate.NVS_ADME_hCYP1A2 is one of one assay component(s) measured or calculated from the NVS_ADME_hCYP1A2 assay. It is designed to make measurements of enzyme activity, a form of enzyme reporter, as detected with fluorescence intensity signals by Fluorescence technology.Data from the assay component NVS_ADME_hCYP1A2 was analyzed into 1 assay endpoint. This assay endpoint, NVS_ADME_hCYP1A2, was analyzed in the positive analysis fitting direction relative to Acetonitrile as the negative control and baseline of activity. Using a type of enzyme reporter, loss-of-signal activity can be used to understand changes in the enzymatic activity as they relate to the gene CYP1A2. Furthermore, this assay endpoint can be referred to as a primary readout, because this assay has produced multiple assay endpoints where this one serves a enzymatic activity function. To generalize the intended target to other relatable targets, this assay endpoint is annotated to the cyp intended target family, where the subfamily is xenobiotic metabolism.
Binding assays used specific radioligands (tritiated, iodinated) with non-radioactive competitive displacement ligands in agonist or antagonist protocols (as indicated) and various reference compounds and inhibitors to titrate specific binding to receptors and transporters. Most enzyme assays (CYPs, kinases, phosphatases, proteases, HDACs) used recombinant protein and specific substrates (fluorescence mostly, some colorimetric and radioactive) and inhibitors, followed by a biochemical separation of substrate and product. All assays for the biochemical HTS were initially run in duplicate at a single concentration (10 uM for CYP450 assays and 25 uM for all others). […] Each assay was run with positive and negative controls, and concurrent controls on every plate. The follow-up (secondary) screen tested active chemical-pairs in concentration series, as well as a few additional assays not tested in the primary screen, some selected negative inactives, and several cases re-run in the concentration series for confirmatory purposes.

| Structure (SMILES) | AC50 |
| --- | --- |
| CC(C)Oc1cccc(NC(=O)c2ccccc2C(F)(F)F)c1 | 6.37 µM (active) |
| N#Cc1c[nH]cc1-c1cccc2c1OC(F)(F)O2 | 0.353 µM (active) |
| COc1ccc(-c2ccccc2)cc1NNC(=O)OC(C)C | 0.956 µM (active) |
| CC(C)NC(=O)N1CC(=O)N(c2cc(Cl)cc(Cl)c2)C1=O | 5.75 µM (active) |
| CCN(CC)c1nc(C)cc(OP(=S)(OC)OC)n1 | 1.41 µM (active) |
| CCNP(=S)(OC)O/C(C)=C/C(=O)OC(C)C (stereo not drawn) | 5.76 µM (active) |
| COP(=S)(OC)Oc1ccc([N+](=O)[O-])c(C)c1 | 0.516 µM (active) |
| CSC(=O)c1c(C(F)F)nc(C(F)(F)F)c(C(=O)SC)c1CC(C)C | 3.3 µM (active) |
| CCOP(=O)(OCC)Oc1nc(Cl)c(Cl)cc1Cl | 3.36 µM (active) |
| CNC(=O)Oc1cccc2ccccc12 | 5.35 µM (active) |
| COC(=O)c1c(C(F)F)nc(C(F)(F)F)c(C2=NCCS2)c1CC(C)C | 0.561 µM (active) |
| O=C1C2CC=CCC2C(=O)N1SC(Cl)(Cl)Cl (stereo not drawn) | 6.89 µM (active) |
| COP(=S)(OC)SCn1nnc2ccccc2c1=O | 2.79 µM (active) |
